Data as given in ChEMBL document CHEMBL1961873, “Compounds: GSK PKIS; Assays: Nanosyn kinase panel” (2012).

The compounds below were run against Tyrosine-protein kinase JAK1 (Homo sapiens) (UniProt P23458). Conditions: at 1 µM.
Tyrosine-protein kinase JAK1 (Homo sapiens), sequence (P23458 whole entry): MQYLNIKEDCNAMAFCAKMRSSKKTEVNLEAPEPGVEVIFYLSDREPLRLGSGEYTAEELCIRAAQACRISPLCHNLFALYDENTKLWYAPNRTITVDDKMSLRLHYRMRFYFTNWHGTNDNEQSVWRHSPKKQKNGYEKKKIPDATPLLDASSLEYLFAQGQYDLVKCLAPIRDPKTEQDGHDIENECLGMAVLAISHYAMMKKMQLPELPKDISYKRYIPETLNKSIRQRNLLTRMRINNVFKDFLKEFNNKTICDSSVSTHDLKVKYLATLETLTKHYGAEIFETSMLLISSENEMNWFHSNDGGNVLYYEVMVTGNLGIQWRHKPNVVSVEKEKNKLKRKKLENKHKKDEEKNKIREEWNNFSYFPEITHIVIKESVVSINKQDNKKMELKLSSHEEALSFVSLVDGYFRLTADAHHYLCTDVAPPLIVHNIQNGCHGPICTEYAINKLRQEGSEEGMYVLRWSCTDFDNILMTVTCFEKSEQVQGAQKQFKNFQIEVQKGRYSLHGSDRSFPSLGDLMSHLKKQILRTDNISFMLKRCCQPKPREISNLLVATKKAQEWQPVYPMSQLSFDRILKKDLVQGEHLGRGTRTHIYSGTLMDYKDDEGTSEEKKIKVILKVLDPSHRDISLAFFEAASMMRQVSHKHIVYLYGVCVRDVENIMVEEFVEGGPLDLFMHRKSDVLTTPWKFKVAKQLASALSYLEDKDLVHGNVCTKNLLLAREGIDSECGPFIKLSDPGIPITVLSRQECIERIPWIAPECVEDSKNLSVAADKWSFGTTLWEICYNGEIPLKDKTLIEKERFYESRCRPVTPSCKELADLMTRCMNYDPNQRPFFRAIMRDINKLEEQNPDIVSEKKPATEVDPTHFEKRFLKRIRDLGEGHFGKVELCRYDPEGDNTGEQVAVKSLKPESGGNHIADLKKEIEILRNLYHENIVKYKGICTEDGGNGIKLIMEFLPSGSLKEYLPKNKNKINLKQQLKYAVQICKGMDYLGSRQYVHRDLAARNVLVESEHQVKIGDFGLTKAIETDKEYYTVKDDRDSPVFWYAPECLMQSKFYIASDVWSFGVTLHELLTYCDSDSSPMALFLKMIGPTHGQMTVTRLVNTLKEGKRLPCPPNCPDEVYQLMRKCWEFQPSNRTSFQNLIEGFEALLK
`ON=C1CCc2cc(-c3nc(C4CCNCC4)[nH]c3-c3ccncc3)ccc21` was tested, and the inhibition was 0.05%.
`CS(=O)(=O)Nc1cccc(-c2ccc3c(NC(=O)C4CC4)n[nH]c3c2)c1` gave an inhibition of 0.48%.
For `NS(=O)(=O)c1ccc(-c2cc3ccncc3cc2OCc2ccccc2)cc1`, the inhibition was 10%.
In the case of `[O-][S+]1CCN(Cc2ccc(-c3ccc4ncnc(Nc5ccc(OCc6ccccc6)c(Cl)c5)c4c3)o2)CC1`, the inhibition is reported as 2.62%.
Compound `N#Cc1c(NC(=O)c2ccccc2F)sc2c1CCCC2` has an inhibition of -1.49%.
Compound `COc1cc2ncn(-c3cc(OCc4ccccc4S(C)(=O)=O)c(C#N)s3)c2cc1OC` has an inhibition of 5.39%.
`NC(=O)c1cccc(Nc2nccc(Nc3cccc(F)c3)n2)c1` gave an inhibition of 32%.
`CN(C)C(=O)O[C@H]1CN[C@H](C#Cc2cc3ncnc(Nc4ccc(OCc5cccc(F)c5)c(Cl)c4)c3s2)C1` showed an inhibition of 4.66%.
`Cc1ccc(NC(=O)CC2CC2)cc1-c1ccc(C(=O)NCC2CC2)cc1` showed an inhibition of 6.97%.
For `CN(C)c1cc2c(Nc3ccc4c(cnn4Cc4ccccc4)c3)ncnc2cn1`, the inhibition was -0.82%.
Work on `CN(c1ccc(NC(=O)Nc2ccc(OC(F)(F)F)cc2)cc1)c1ccnc(Nc2cccc(S(N)(=O)=O)c2)n1` yielded an inhibition of 12.8%.
`CCS(=O)(=O)c1ccc(OC)c(Nc2ncc(-c3cccc(OC)c3)o2)c1` gave an inhibition of -4.39%.
Work on `COc1cc(Nc2nccc(-c3cnn4ncccc34)n2)cc(OC)c1` yielded an inhibition of 22.9%.
Work on `O=C1Nc2ccc(-c3cccnc3)cc2C1=Cc1cc(Br)c(O)c(Br)c1` yielded an inhibition of 1.97%.
Compound `CN(C)C(=O)O[C@@H]1CN[C@@H](C#Cc2cc3ncnc(Nc4ccc(OCc5cccc(F)c5)c(Cl)c4)c3s2)C1` has an inhibition of 0.05%.
`Cc1nc(-c2ccccc2)n2nc(NCCCN3CCOCC3)ncc12` gave an inhibition of 4.63%.
Work on `COc1cc(/C=N/Nc2ncnc3c2cnn3C(C)C)ccc1O` yielded an inhibition of 14.2%.
Work on `COc1cccc(-n2nc(C)c3c(N/N=C(\C)c4ccncc4)ncnc32)c1` yielded an inhibition of 4.07%.
For `Cc1ccc2c(-c3ccnc(Nc4ccc5c(c4)OCCO5)n3)c(-c3ccc(C(F)(F)F)cc3)nn2n1`, the inhibition was 1.09%.
Work on `COc1cc2ncnc(Nc3ccc4c(cnn4Cc4ccccc4)c3)c2cc1OC` yielded an inhibition of 2.43%.
Work on `Cc1ccc2c(-c3ccnc(Nc4cccc(C(F)(F)F)c4)n3)c(-c3ccccc3)nn2n1` yielded an inhibition of 4.74%.
`Cc1cc(O)cc(C)c1/C=C/c1cncc(C(=O)N(C)C)c1` showed an inhibition of 5.42%.
In the case of `Nc1ccc(C#Cc2cncnc2Nc2ccc(OCc3cccc(F)c3)c(Cl)c2)cc1`, the inhibition is reported as 0.58%.
`Nc1nccc(-c2c(-c3ccc(F)cc3)ncn2CCCN2CCOCC2)n1` gave an inhibition of 17.8%.
Work on `N#Cc1cccc(Nc2nccc(-c3cnn4ncccc34)n2)c1` yielded an inhibition of 14.9%.
With `NC(=O)c1sc(-n2cnc3ccccc32)cc1OCc1ccccc1Br` the inhibition was 3.98%.
In the case of `CCS(=O)(=O)c1ccc(OC)c(Nc2nccc(N(C)c3ccc4c(C)n[nH]c4c3)n2)c1`, the inhibition is reported as 5.13%.
`O=C(Nc1ccc(Oc2ccc3[nH]c(NC(=O)c4ccco4)nc3c2)cc1)Nc1cc(C(F)(F)F)ccc1F` gave an inhibition of 0.27%.
For `COC(=O)c1ccc2c(c1)C(=Cc1cc(Br)c(O)c(Br)c1)C(=O)N2`, the inhibition was 12.2%.
`CCOc1nccc2c1nc(-c1nonc1N)n2CC` gave an inhibition of 18.7%.
`COC(=O)Nc1nc2cc(Oc3ccc(NC(=O)Nc4cccc(Br)c4)cc3)ccc2[nH]1` gave an inhibition of 11.8%.
In the case of `CCn1c(-c2nonc2N)nc2c(C#CC(C)(C)O)nc(OCCNC)cc21`, the inhibition is reported as 2.83%.
Compound `NS(=O)(=O)c1cccc(-c2cc3ccncc3cc2OCc2ccccc2)c1` has an inhibition of 2.7%.
`NS(=O)(=O)c1ccc(N/N=C2\C(=O)Nc3ccc(Cl)cc32)cc1` was tested, and the inhibition was 11.7%.

What follows are compounds tested against Tyrosine-protein kinase JAK2 (Homo sapiens) (UniProt O60674). Conditions: at 0.1 µM.
Tyrosine-protein kinase JAK2 (Homo sapiens), sequence (O60674 whole entry): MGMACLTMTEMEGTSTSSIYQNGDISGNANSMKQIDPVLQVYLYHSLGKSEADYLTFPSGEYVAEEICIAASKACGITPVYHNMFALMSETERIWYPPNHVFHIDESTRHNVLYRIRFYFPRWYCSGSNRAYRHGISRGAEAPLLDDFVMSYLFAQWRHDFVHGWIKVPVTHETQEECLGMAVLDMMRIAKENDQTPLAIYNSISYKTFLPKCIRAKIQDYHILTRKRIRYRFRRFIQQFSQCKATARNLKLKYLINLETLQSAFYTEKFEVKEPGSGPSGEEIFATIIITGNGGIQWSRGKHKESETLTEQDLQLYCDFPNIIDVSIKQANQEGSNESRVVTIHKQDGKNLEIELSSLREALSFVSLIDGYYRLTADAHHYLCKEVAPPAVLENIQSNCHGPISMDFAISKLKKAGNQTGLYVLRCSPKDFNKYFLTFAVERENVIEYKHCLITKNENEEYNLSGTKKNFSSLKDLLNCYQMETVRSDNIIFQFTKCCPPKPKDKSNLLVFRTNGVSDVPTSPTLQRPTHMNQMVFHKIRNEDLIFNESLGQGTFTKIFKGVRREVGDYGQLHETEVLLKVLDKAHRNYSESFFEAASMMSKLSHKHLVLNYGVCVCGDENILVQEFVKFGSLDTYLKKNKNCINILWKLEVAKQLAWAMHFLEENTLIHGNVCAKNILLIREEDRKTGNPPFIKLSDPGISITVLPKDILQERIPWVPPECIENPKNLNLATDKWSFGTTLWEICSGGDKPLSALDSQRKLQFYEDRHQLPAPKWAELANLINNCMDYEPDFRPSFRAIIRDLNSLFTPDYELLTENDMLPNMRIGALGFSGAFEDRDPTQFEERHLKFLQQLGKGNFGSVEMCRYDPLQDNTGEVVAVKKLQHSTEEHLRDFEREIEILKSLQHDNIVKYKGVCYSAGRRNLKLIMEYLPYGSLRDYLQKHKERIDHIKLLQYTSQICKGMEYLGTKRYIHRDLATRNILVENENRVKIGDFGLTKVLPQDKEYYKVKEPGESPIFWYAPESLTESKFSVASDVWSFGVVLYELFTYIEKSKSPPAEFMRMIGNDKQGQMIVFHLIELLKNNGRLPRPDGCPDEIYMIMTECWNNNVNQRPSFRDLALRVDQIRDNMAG
For `ON=C1CCc2cc(-c3nc(C4CCNCC4)[nH]c3-c3ccncc3)ccc21`, the inhibition was -0.01%.
For `CS(=O)(=O)Nc1cccc(-c2ccc3c(NC(=O)C4CC4)n[nH]c3c2)c1`, the inhibition was 0.43%.
For `NS(=O)(=O)c1ccc(-c2cc3ccncc3cc2OCc2ccccc2)cc1`, the inhibition was 1.43%.
`[O-][S+]1CCN(Cc2ccc(-c3ccc4ncnc(Nc5ccc(OCc6ccccc6)c(Cl)c5)c4c3)o2)CC1` showed an inhibition of 0.66%.
`N#Cc1c(NC(=O)c2ccccc2F)sc2c1CCCC2` showed an inhibition of -0.7%.
In the case of `COc1cc2ncn(-c3cc(OCc4ccccc4S(C)(=O)=O)c(C#N)s3)c2cc1OC`, the inhibition is reported as 2.72%.
Work on `NC(=O)c1cccc(Nc2nccc(Nc3cccc(F)c3)n2)c1` yielded an inhibition of 2.34%.
`CN(C)C(=O)O[C@H]1CN[C@H](C#Cc2cc3ncnc(Nc4ccc(OCc5cccc(F)c5)c(Cl)c4)c3s2)C1` gave an inhibition of 1.84%.
In the case of `Cc1ccc(NC(=O)CC2CC2)cc1-c1ccc(C(=O)NCC2CC2)cc1`, the inhibition is reported as 1.47%.
In the case of `CN(C)c1cc2c(Nc3ccc4c(cnn4Cc4ccccc4)c3)ncnc2cn1`, the inhibition is reported as 0.91%.
With `CN(c1ccc(NC(=O)Nc2ccc(OC(F)(F)F)cc2)cc1)c1ccnc(Nc2cccc(S(N)(=O)=O)c2)n1` the inhibition was 0.3%.
For `CCS(=O)(=O)c1ccc(OC)c(Nc2ncc(-c3cccc(OC)c3)o2)c1`, the inhibition was 0.87%.
In the case of `COc1cc(Nc2nccc(-c3cnn4ncccc34)n2)cc(OC)c1`, the inhibition is reported as 1.89%.
`O=C1Nc2ccc(-c3cccnc3)cc2C1=Cc1cc(Br)c(O)c(Br)c1` gave an inhibition of 1.07%.
`CN(C)C(=O)O[C@@H]1CN[C@@H](C#Cc2cc3ncnc(Nc4ccc(OCc5cccc(F)c5)c(Cl)c4)c3s2)C1` gave an inhibition of 0.23%.
In the case of `Cc1nc(-c2ccccc2)n2nc(NCCCN3CCOCC3)ncc12`, the inhibition is reported as 0.5%.
Compound `COc1cc(/C=N/Nc2ncnc3c2cnn3C(C)C)ccc1O` has an inhibition of 0.62%.
Compound `COc1cccc(-n2nc(C)c3c(N/N=C(\C)c4ccncc4)ncnc32)c1` has an inhibition of -0.64%.
For `Cc1ccc2c(-c3ccnc(Nc4ccc5c(c4)OCCO5)n3)c(-c3ccc(C(F)(F)F)cc3)nn2n1`, the inhibition was 0.16%.
`COc1cc2ncnc(Nc3ccc4c(cnn4Cc4ccccc4)c3)c2cc1OC` was tested, and the inhibition was 1.01%.
Work on `Cc1ccc2c(-c3ccnc(Nc4cccc(C(F)(F)F)c4)n3)c(-c3ccccc3)nn2n1` yielded an inhibition of 1.01%.
`Cc1cc(O)cc(C)c1/C=C/c1cncc(C(=O)N(C)C)c1` gave an inhibition of 1.7%.
Compound `Nc1ccc(C#Cc2cncnc2Nc2ccc(OCc3cccc(F)c3)c(Cl)c2)cc1` has an inhibition of 0.74%.
In the case of `Nc1nccc(-c2c(-c3ccc(F)cc3)ncn2CCCN2CCOCC2)n1`, the inhibition is reported as 1.23%.
`N#Cc1cccc(Nc2nccc(-c3cnn4ncccc34)n2)c1` showed an inhibition of 2.15%.
In the case of `NC(=O)c1sc(-n2cnc3ccccc32)cc1OCc1ccccc1Br`, the inhibition is reported as 1.97%.
`CCS(=O)(=O)c1ccc(OC)c(Nc2nccc(N(C)c3ccc4c(C)n[nH]c4c3)n2)c1` gave an inhibition of 1.45%.
With `O=C(Nc1ccc(Oc2ccc3[nH]c(NC(=O)c4ccco4)nc3c2)cc1)Nc1cc(C(F)(F)F)ccc1F` the inhibition was 1.11%.
Compound `COC(=O)c1ccc2c(c1)C(=Cc1cc(Br)c(O)c(Br)c1)C(=O)N2` has an inhibition of 1.7%.
In the case of `CCOc1nccc2c1nc(-c1nonc1N)n2CC`, the inhibition is reported as 1.55%.
Work on `COC(=O)Nc1nc2cc(Oc3ccc(NC(=O)Nc4cccc(Br)c4)cc3)ccc2[nH]1` yielded an inhibition of 1.09%.
Work on `CCn1c(-c2nonc2N)nc2c(C#CC(C)(C)O)nc(OCCNC)cc21` yielded an inhibition of 2.5%.
In the case of `NS(=O)(=O)c1cccc(-c2cc3ccncc3cc2OCc2ccccc2)c1`, the inhibition is reported as 1.82%.
`NS(=O)(=O)c1ccc(N/N=C2\C(=O)Nc3ccc(Cl)cc32)cc1` gave an inhibition of 1.28%.
